In PubChem BioAssay (NCATS) one finds activity change, negative = inhibition data, which are given here for 34 compounds.

“And” between values parts separate entries of the source, which are not always exact repeats. Identical values can stand only once. Inconclusive results are not listed. The source made the active and inactive calls. Calls follow the shape of the dose curve; as a rule, active = well fitted curve in either direction with a large enough effect (not every such curve was filed as active); inconclusive = small, poorly fitted or top-dose-only effect, or another doubt; inactive = flat fitted curve, though single readings scatter.
% is scaled to controls: 0 for no effect and ±100 for the full control effect.

A short description of one experiment: AP1 Signaling Pathway (AID 357). The note with it: ME-180 AP-1-bla reporter, EGF-induced, beta-lactamase ratio, 5 h; at 7.69 µM (top of the series). The source says: NCGC Assay Overview: Activator protein-1 (AP-1), a transcription factor, plays an important role in tumor genesis by regulating genes involved in cell proliferation, differentiation, apoptosis, and angiogenesis. AP-1 activity is induced by a complex network of signaling pathways that involves extracellular signals, such as growth factors. The AP-1 protein complex formed from c-Fos and c-Jun binding to the AP-1 response element results in transcriptional activation of genes containing such elements within their promoter. Low molecular weight molecules have been discovered and developed to modulate various components of these signaling pathways, for example, MAP kinase inhibitors. However, many points of pathway modulation remain untested due to the lack of chemical probes making this signaling locus of general interest. Using a beta-lactamase reporter-gene under control of the AP-1 response element, a cell-based assay [CellSensor(TM) AP-1-bla ME-180 developed by Invitrogen Corp.] was used to measure EGF-induced signaling. Library compounds were measured for their ability to modulate positively or negatively the action of EC50 EGF on reporter gene activity. Compounds were screened in a titration series in 1536-well format. Positive and negative modulators were identified based on the AC50 values derived from the screening data.
NCGC Assay Protocol Summary: 2500 cells/5uL in Opti-MEM medium containing 0.5% dialyzed FBS, 0.1 mM NEAA, 1 mM sodium pyruvate and 10 mM HEPES was dispensed into 1536-well plates and cells were cultured at 37 degrees Celsius overnight. […] After centrifugation at 1000 rpm for 2 seconds the plates were incubated at 37 degrees Celsius for 5 hours. 1 uL of CCF4-dye mixture was added to each well. After incubated at room temperature for 2.5 hours the plates were measured on an EnVision plate reader at Excitation 405nm, Emission1=460nm and Emission 2=530nm. The %Activity was determined from the ratio of 460nm/530nm.
For the compound `Cc1cc(N)c2cc(NC(=O)Nc3ccc4nc(C)cc(N)c4c3)ccc2n1`, the activity change, negative = inhibition was 14% (inactive).

The same experiment, now with this note: ME-180 AP-1-bla reporter, EGF-induced, beta-lactamase ratio, 5 h; at 17.2 µM (top of the series).
As for `CCC(C(=O)OCCN(CC)CC)c1ccccc1` (stereo not given), the activity change, negative = inhibition was 1.42% (inactive).
Still for that read-out and setting: the same measure for `C[C@H]1C[C@H]2[C@@H]3CCC4=CC(=O)C=C[C@]4(C)[C@@]3(Cl)[C@@H](O)C[C@]2(C)[C@@]1(O)C(=O)CO`: -9.37% (inactive); for `C=C(CC)C(=O)c1ccc(OCC(=O)O)c(Cl)c1Cl`: -11.1% (inactive) and -7.79% (inactive).
On the same count and under the same terms, in the case of `Cc1c(N(C)CS(=O)(=O)O)c(=O)n(-c2ccccc2)n1C` it was 6.43% (inactive); in that of `CCCCCCCCCCCCCCCC[N+](C)(C)CCN(Cc1ccc(OC)cc1)c1ncccn1`, 21.6% (inactive); in that of `COc1ccc(CCN2CCC(Nc3nc4ccccc4n3Cc3ccc(F)cc3)CC2)cc1`, -6.26% (inactive) and 6.64% (inactive).
Turning to `NCCc1ccn[nH]1`, the activity change, negative = inhibition was 2.73% (inactive).
Consider `COc1cc(-c2ccc(=O)[nH]n2)ccc1OC(F)F`, for which the activity change, negative = inhibition was -8.42% (inactive).
Same read-out and setting: in the case of `Cc1ccnc(NS(=O)(=O)c2ccc(N)cc2)n1` it was 17.4% (inactive); in that of `C1CCc2nnnn2CC1`, 8.91% (inactive).
Still for that read-out and setting: the same measure for `O=C(OCCOCCO)c1ccccc1Nc1cccc(C(F)(F)F)c1`: -27.7% (inactive); for `CCOc1ccc(Cc2nccc3cc(OCC)c(OCC)cc23)cc1OCC`: -1.91% (inactive); for `O=C(CCCN1CCC(O)(c2ccc(Br)cc2)CC1)c1ccc(F)cc1`: 13.1% (inactive).
On the same count and under the same terms, in the case of `COc1c(C)c2c(c(O)c1C/C=C(\C)CCC(=O)O)C(=O)OC2` it was 6.58% (inactive).
With `CC(C)NC[C@@H](O)COc1cccc2ccccc12`, the activity change, negative = inhibition was 7.5% (inactive) and 12.8% (inactive) and 4.83% (inactive).
On the same count and under the same terms, the same measure for `CCn1cc(C(=O)O)c(=O)c2cnc(N3CCCC3)nc21`: 5.94% (inactive).
Still for that read-out and setting: the same measure for `CC(=O)OCC(=O)[C@@]1(O)CC[C@H]2[C@@H]3CCC4=CC(=O)C=C[C@]4(C)[C@H]3[C@@H](O)C[C@@]21C`: 11.9% (inactive).
The same measure, in the same setting: the same measure for `CCCCC(=O)O[C@]1(C(=O)CO)CC[C@H]2[C@@H]3CCC4=CC(=O)CC[C@]4(C)[C@H]3[C@@H](O)C[C@@]21C`: 5.88% (inactive); for `CC(=O)O[C@H]1C[C@@H]2CC[C@@H]3[C@H](CC[C@@]4(C)[C@H]3C[C@H]([N+]3(C)CCCCC3)[C@@H]4OC(C)=O)[C@@]2(C)C[C@@H]1[N+]1(C)CCCCC1`: 10.4% (inactive); for `CCC(NC(C)C)C(O)c1ccc(O)c(O)c1` (stereo not given): -6.11% (inactive).
For `CCCn1c(=O)[nH]c(=O)c2[nH]cnc21`, the activity change, negative = inhibition was 4.48% (inactive).
The same measure, in the same setting: the same measure for `CC(=O)N(O)CCCCCNC(=O)CCC(=O)N(O)CCCCCNC(=O)CCC(=O)N(O)CCCCCN`: -6.04% (inactive).
On the same count and under the same terms, in the case of `Oc1cc(O)c2c(c1)O[C@H](c1ccc(O)c(O)c1)[C@H](O)C2` it was 10.1% (inactive) and 0.263% (inactive); in that of `Nc1nc2ncc(CNc3ccc(C(=O)N[C@@H](CCC(=O)O)C(=O)O)cc3)nc2c(=O)[nH]1`, 0.033% (inactive); in that of `CC(=O)OCC(=O)[C@@]1(O)[C@H](C)C[C@H]2[C@@H]3CCC4=CC(=O)C=C[C@]4(C)[C@@]3(F)[C@@H](O)C[C@@]21C`, -10.4% (inactive).
Turning to `CC(C)N=C(N)/N=C(\N)Nc1ccc(Cl)cc1`, the activity change, negative = inhibition was -0.245% (inactive).
Same read-out and setting: the same measure for `CCN(CCCc1ccccc1)CCCc1ccccc1`: 18.6% (inactive) and 13.2% (inactive).
Consider `NCCCC[C@H](N[C@@H](CCc1ccccc1)C(=O)O)C(=O)N1CCC[C@H]1C(=O)O`, for which the activity change, negative = inhibition was 3.25% (inactive).
On the same count and under the same terms, the same measure for `C[N+]1(CCCCC[N+]2(C)CCCC2)CCCC1`: 5.75% (inactive); for `C[C@]12CC[C@H]3[C@@H](CCC4=CC(=O)CC[C@@]43C)[C@@H]1CC[C@@H]2C(=O)CO`: 12.4% (inactive).
Take `C[C@@H]1C[C@H]2[C@@H]3CCC4=CC(=O)C=C[C@]4(C)[C@@]3(F)[C@@H](O)C[C@]2(C)[C@H]1C(=O)CO`: the activity change, negative = inhibition was 0.15% (inactive).
With `CC(=O)Oc1ccc(C(c2ccc(OC(C)=O)cc2)c2ccccn2)cc1`, the activity change, negative = inhibition is -26.3% (inactive) and -21% (inactive).

Staying with this experiment, now noted: ME-180 (cervical carcinoma) AP-1-bla reporter, EGF-induced, beta-lactamase ratio, 5 h; at 38 µM (top of the series).
For `O=C1CCC(c2ccc(-n3ccnc3)cc2)=NN1`, the activity change, negative = inhibition was 14.9% (inactive).
Same read-out and setting: in the case of `COc1cc(-c2ccc(=O)[nH]n2)ccc1OC(F)F` it was 17.6% (inactive); in that of `C1CCc2nnnn2CC1`, 6.67% (inactive).
Same read-out and setting: in the case of `CC(C)NC[C@@H](O)COc1cccc2ccccc12` it was 17.5% (inactive) and 11.4% (inactive).
In the case of `CCCn1c(=O)[nH]c(=O)c2[nH]cnc21`, the activity change, negative = inhibition was 4.71% (inactive).
The same measure, in the same setting: the same measure for `Oc1cc(O)c2c(c1)O[C@H](c1ccc(O)c(O)c1)[C@H](O)C2`: -5.09% (inactive); for `C[N+]1(CCCCC[N+]2(C)CCCC2)CCCC1`: 7.2% (inactive).
